LASV entry inh: inhibitors of Lassa virus binding or cell entry. actives 1.2% (n = 300,000). AID 540256. Lassa virus pseudotype entry inhibition, cell reporter. Potency, µM (titrated, usually from 37.9 µM), inactives show at the top dose activity change, negative = inhibition, usual class: inhibitors; calls by dose curve; tested in HEK293 cells; further: potency means the concentration at half of the fitted maximal effect; on the % scale 0 is the no-effect control and ±100 the full control effect; nearly all actives have a fitted effect of over 50% in size
CHX counter: affects cycloheximide protein synthesis inhibition readout, counter-screen; cell reporter, cycloheximide protein synthesis inhibition counterscreen; max response, %; actives 12% (n = 300,000); AID 2314; in the data active means max response mostly above about 13%, no sharp cut-off; inactive means mostly below about 14%; further: read at 38.3 µM for the half of the compounds with a filed dose; 0% is about no effect
Shiga inhibitor: inhibitors of Shiga toxin in Vero cells. Vero cells, Shiga toxin protein synthesis inhibition reporter. inhibition, % at 38.7 µM. actives 9.2% (n = 290,000). AID 2315; in the data active means inhibition mostly above about 28%, no sharp cut-off; inactive means mostly below about 43%; further: 0% is about no effect
Marburg entry inh: inhibitors of Marburg virus binding or cell entry. Marburg virus pseudotyped entry inhibition, cell reporter. Potency, µM (doses to about 37.8 µM), for the others: at the highest dose activity change, negative = inhibition, most hits filed as inhibitors. actives 1.8% (n = 300,000); calls by dose curve; tested in HEK293 cells; further: potency means the concentration at half of the fitted maximal effect; on the % scale 0 is the no-effect control and ±100 the full control effect
An asterisk follows results filed as active; ? = inconclusive; / = not tested or not shown; + = active, no number; [ ] = dose if it differs, or a comment. Most compounds without a hit are left out; they make up all but 12% or so of the library.

SMILES | LASV entry inh | CHX counter | Shiga inhibitor | Marburg entry inh
Cc1ccc2nc(NC(=O)CSc3nncc(=O)n3N)sc2c1 | ? | 34* | 18 | 8%
CCCS(=O)(=O)c1nc(S(=O)(=O)c2ccc(C)cc2)c(N(C)Cc2ccccc2)s1 | -20%[46.1 µM] | / | / | ?
CC(=O)N1CCN(C2=NC(=O)C(=C3CCCCC3)S2)CC1 | 21% | 15 | 19* | ?
COc1cccc(Nc2nc3ccc(OC)cc3s2)c1 | ? | 57* | 89* | ?
CC(=O)c1ccc(OCc2cc(C(=O)N(C)C3CCOC3)no2)cc1 (centres undefined) | / | 3 | -8 | /
Cc1cccc(N(CC(N)=O)C2SC(=O)N(Cc3cccc(C(=O)O)c3)C2=O)c1 (centres undefined) | 26%[46.1 µM] | / | / | 0%[46.1 µM]
COc1ccc(CC2(CO)CCN(Cc3cccnc3)CC2)cc1 | 5% | 38* | 33 | 23%[46.1 µM]
Clc1ccc(/C=N/Nc2ncnc3nc[nH]c23)cc1 | 14% | 39* | 64 | -20%[46.1 µM]
O=C(Oc1cccc2cccnc12)c1cccc([N+](=O)[O-])c1 | 7%[46.1 µM] | -5 | -18 | ?
COc1ccccc1-c1cc(C(=O)N2CCN(S(=O)(=O)c3ccc(C)cc3)CC2)[nH]n1 | / | -3 | -10 | /
Cc1cccc(NC(=O)Nc2cccc(C)n2)n1 | 22% | 20* | 86* | 2%[46.1 µM]
COc1ccc(-c2nc(N)c(C#N)c(-c3cccnc3)c2C)cc1 | / | -4 | -11 | /
C/C(=N/NC(=O)NC12CC3CC(CC(C3)C1)C2)c1ccccc1 | / | -2 | 29 | /
CC(=O)N1CCc2cc(S(=O)(=O)NC(CC(C)C)C(=O)NCCc3ccccc3)ccc21 (centres undefined) | -5%[46.1 µM] | / | / | -4%[46.1 µM]
S=C(Nc1ccc2c(c1)OCO2)N1CCN(Cc2ccco2)CC1 | / | 20* | 28* | /
COC(=O)c1ccc(NC(=O)C2C3C=CC(O3)C2C(=O)O)cc1 (centres undefined) | 8% | 20* | 30* | 10%
CCC(=O)Nc1cccc(NC(=S)NC(=O)c2cccs2)c1 | ? | 40* | 110* | ?
COc1ccc(C(O)(CCc2ccccc2)CCN2CCCCC2)cc1 (centres undefined) | ? | -5 | -10 | ?
Cc1cccc(C(=O)Nc2cccc(-c3ccc4nncn4n3)c2)c1 | ? | 4 | -6 | ?
O=c1c2ccccc2nnn1CSc1nc2ccccc2[nH]1 | ? | 43* | 77* | ?
CCN1C(=O)[C@H]2[C@H]3[C@H](O)[C@H](O)C/C(=N\OCC[C@@H]4C=C[C@H](OC(C)=O)[C@@H](COC(C)=O)O4)[C@@H]3CC[C@H]2C1=O | / | / | / | -15%[14.2 µM]
CCCC(C)NC(=O)c1ccc(-c2ccccc2)cc1 (centres undefined) | / | 27* | 86* | /
CCN(CC)C(=O)COCc1cc(-c2ccc3c(c2)OCO3)on1 | / | 21* | 42 | /
COc1ccc(OC(=O)c2cccnc2)cc1 | 0% | -2 | -10 | 0%[46.1 µM]
O=C(NCCc1ccccc1)N1CCCC(CNS(=O)(=O)Cc2ccccc2)C1 (centres undefined) | -1% | 14* | 22 | ?
SMILES | LASV entry inh | CHX counter | Shiga inhibitor | Marburg entry inh
O=c1c2ccccc2nc2n1CCC2 | 0% | -4 | 4 | -18%
CC1=C(C(=O)Nc2ccccc2C(=O)NC2CCC(C)CC2)SCCO1 (centres undefined) | / | 16* | 26 | /
Cc1ccc2c(COC(=O)c3c(C)noc3C)cc(=O)oc2c1 | 9% | 17 | 35 | 5%
O=C(N/N=C/c1ccccc1C(=O)O)c1ccncc1 | / | 0 | 7 | /
CCC(Oc1ccccc1)C(=O)Nc1ccccc1C(=O)N1CCN(C)CC1 (centres undefined) | -6% | -1 | 25 | -32%
O=C(Nc1ccc(-c2csc(-c3ccccc3)n2)cc1)c1ccccc1Cl | -18% | 3 | 24 | ?
CCN(CC)S(=O)(=O)c1ccc(C(=O)Nc2cc(C)cc(C)c2)cc1 | ? | -2 | -13 | ?
COc1ccc2[nH]c(=O)c(COC(=O)c3cccs3)cc2c1 | ? | -6 | -3 | -3%
O=C1C2CCCCN2C(=O)N1CCCN1CCN(c2ccc(F)cc2)CC1 (centres undefined) | 4%[46.1 µM] | -3 | / | -7%[46.1 µM]
C=CCn1c(=O)c(C(=O)NC(C)c2ccccc2)c(O)c2ccccc21 (centres undefined) | / | -2 | -11 | /
c1ccc2c(c1)ccc1ncccc12 | / | 6 | 8 | /
CC(C)N(CCc1ccncc1)C(=O)Nc1ccc(Cl)c(Cl)c1 | / | -3 | -4 | /
Cc1ccc(-c2nc(N)n(S(C)(=O)=O)n2)cc1 | ? | 30* | 40 | 21%
COc1ccccc1N1CCN(CCC(=O)Nc2ccc(F)cc2)CC1 | / | -2 | -8 | /
CCc1c(O)nc(SCC(=O)Nc2nc3ccccc3s2)n(C2CCCCC2)c1=O | / | 1 | -3 | /
CNC(=O)Oc1ccc(-c2cn3cc(Cl)ccc3n2)cc1 | 7.3µM* | 21* | 55 | 8.2µM*
Cc1cc(OCC(=O)NCC2(N3CCOCC3)CCCCC2)ccc1Cl | -4%[46.1 µM] | / | / | ?
NC(N)=N/N=C(\N=Nc1ccccc1)c1cccc2cccnc12 | 2% | / | / | 6%
O=C1N(CCCCN2C(=O)C3(OCCO3)c3ccccc32)c2ccccc2C12OCCO2 | -7% | -3 | -3 | -5%
COc1cccc(NC(=O)c2cc3ccccc3o/c2=N\O)c1 | / | 19* | / | /
C=CCn1c(C)cc(C(=O)COC(=O)C2CC(=O)N(Cc3ccccc3)C2)c1C (centres undefined) | 1% | 12* | 36 | -12%[46.1 µM]
CCOC(=O)Nc1ccc2c(c1)nc(CN1CCCCC1)n2C | / | 23* | 31 | /
O=C(Nc1ccccc1)Nc1ncc([N+](=O)[O-])s1 | 7.1µM* | 35* | 77* | ?
C/C(=N\Nc1nccnc1Cl)c1ccc(Cl)c(Cl)c1 | ? | 29* | / | 3%
CSc1ccc(CCNC(=O)C2=C(C)C(=O)OC23CCCCC3)cc1 | ? | / | / | 4%[46.1 µM]
SMILES | LASV entry inh | CHX counter | Shiga inhibitor | Marburg entry inh
CCOC(=O)Cc1csc(NC(=O)c2ccco2)n1 | 61%[14.3 µM] | 50* | 50* | ?
C[C@@H]1CN(C2CCN(C(=O)COc3ccccc3)CC2)C[C@H](C)O1 | / | / | / | 7%
O=C(Cn1cnc2c(nnn2-c2ccccc2)c1=O)N1CCCc2ccccc21 | / | 1 | -18 | /
C=C1CCC[C@]2(C)C[C@H]3OC(=O)C(CN4CCCCC4CO)[C@H]3CC12 (some centres undefined) | -25% | -6 | -15 | 11µM*
O=C(NCC1CCCO1)c1sc2cc(Cl)ccc2c1Cl (centres undefined) | 22% | 54* | 76* | 19%
CCC/C(C)=N/NC(=O)c1ccccc1O | 20% | 27* | 105* | 8%
O=C(Nn1c(SCc2cccc([N+](=O)[O-])c2)nc2ccccc2c1=O)c1ccccc1 | ? | 81* | 123* | ?
N/C(=N\OC(=O)c1ccccc1)c1cccnc1 | / | 47* | 66* | /
CCOc1cc(/C=N\Nc2nc(Nc3ccccc3)nc(N3CCOCC3)n2)ccc1OC(=O)c1ccco1 | ? | 20* | 9 | 3.3µM*
N/C(=N\OC(=O)CCCc1ccccc1)c1ccccc1 | 15%[46.1 µM] | 31* | 27 | -2%[46.1 µM]
COc1cc(/C=N/NC(=O)c2cc(-c3ccccc3)sc2N)cc(OC)c1OC | 16µM* | 15 | 30 | ?
COc1ccc(SCCc2ccncc2)cc1 | 2% | -3 | -9 | 28%[46.1 µM]
CCNC(=O)c1c(NC(=O)c2nc(S(=O)(=O)CC)ncc2Cl)sc2c1CCCC2 | 7.9µM* | / | / | 2%[46.1 µM]
